{
  "source": "paper PMC7819943",
  "about": "“Rice protein-binding microarrays: a tool to detect cis-acting elements near promoter regions in rice”",
  "note": "In all, about 35,000 sequences were measured (“fluorescence intensity (a.u.)”: median about 10,000, highest 2% from about 52,000 on). The list comes from a sample in which the highest values are over-represented; it also holds similar and randomly drawn sequences.",
  "data": [
    {"biological_target": "T1, OsWOX13 (Oryza sativa, UniProt Q5QMM3 1-267)", "T1 sequence": "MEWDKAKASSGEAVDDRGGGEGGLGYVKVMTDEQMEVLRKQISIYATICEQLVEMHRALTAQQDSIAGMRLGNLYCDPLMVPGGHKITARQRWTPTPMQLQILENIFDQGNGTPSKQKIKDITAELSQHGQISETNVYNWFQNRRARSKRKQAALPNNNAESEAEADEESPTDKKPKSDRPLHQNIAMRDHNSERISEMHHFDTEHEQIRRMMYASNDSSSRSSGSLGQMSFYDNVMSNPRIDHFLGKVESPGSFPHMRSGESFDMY", "assay": "protein-binding microarray (RPBM); PBS, 2% BSA, 51.3 ng/ul salmon testes DNA, 50 uM zinc acetate, 200 nM TF, 25 C, 1 h; high values mean tight binding", "conditions": "protein: recombinant; tags: N-terminal polyhistidine and DsRed monomer fusion (pET32a); label: CyDye5-dUTP incorporated in the synthesized complementary strand; 3' TTTTT single-stranded linker to array surface; dsDNA, one strand shown", "summary_of_the_method": "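Per-feature fluorescence intensity (arbitrary units), read on an Axon 4000B scanner, is the binding signal. Transcription factors carrying an N-terminal polyhistidine tag and DsRed fusion were expressed in E. coli BL21-CodonPlus and purified on Ni–NTA. A custom Agilent array, made double-stranded by primer extension with Cy5-dUTP and blocked with 2% BSA, was incubated with 200 nM protein in PBS, 2% BSA, salmon testes DNA and 50 µM zinc acetate at 25 °C for 1 h and then washed.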", "values": [
      {"sequence": "TCGACTTCTGATTGATGTCAGTAATGGTGTACCAGTGCTGCGGAGTCACCTAGTGCAG", "binding signal": "41200 fluorescence intensity (a.u.)"},
      {"sequence": "TTCTGATTAGTTACAACTTGAGTTCACTATTGTCATGATACGGAGTCACCTAGTGCAG", "binding signal": "37200 fluorescence intensity (a.u.)"},
      {"sequence": "ATTGTTGCTGCTGCTGGATTGATTAGTGGTTAAGCAGATTCGGAGTCACCTAGTGCAG", "binding signal": "5320 fluorescence intensity (a.u.)"},
      {"sequence": "GTAAAAGTTAATTGATTTGTTTATACCCTCAAATAGCCATCGGAGTCACCTAGTGCAG", "binding signal": "58700 fluorescence intensity (a.u.)"},
      {"sequence": "AGTTCAATTGCTTTGATGAGTGAGCAGAGAGATGATGCAGCGGAGTCACCTAGTGCAG", "binding signal": "3420 fluorescence intensity (a.u.)"},
      {"sequence": "GATTAATTTAGAAATTTTGAATTCTATTACATAATGATCACGGAGTCACCTAGTGCAG", "binding signal": "20600 fluorescence intensity (a.u.)"},
      {"sequence": "CTAAATTTGTAATTGTAATGTACTACTTTAATCCTTCGTACGGAGTCACCTAGTGCAG", "binding signal": "53100 fluorescence intensity (a.u.)"},
      {"sequence": "TGCATGAATTGATCAACAAGACAAAAGTTACAAAACATGTCGGAGTCACCTAGTGCAG", "binding signal": "4160 fluorescence intensity (a.u.)"},
      {"sequence": "ATGAAAGGAGTTGATTTGCACCGGTTTTCAAAGATGAAAACGGAGTCACCTAGTGCAG", "binding signal": "3470 fluorescence intensity (a.u.)"},
      {"sequence": "ATCAGCTGATTACCTCACTGCATCCGTATGATTCGACTTTCGGAGTCACCTAGTGCAG", "binding signal": "7310 fluorescence intensity (a.u.)"},
      {"sequence": "AATCTTTTCTTAATTCTATAATTATCCTTAACGAATTAGTCGGAGTCACCTAGTGCAG", "binding signal": "4150 fluorescence intensity (a.u.)"},
      {"sequence": "CAATGATTGGACTAAAGAAAATGCTAATATTAATGGTATGCGGAGTCACCTAGTGCAG", "binding signal": "52300 fluorescence intensity (a.u.)"},
      {"sequence": "ATCCTTATTTGATTCCTGATCAAATTAATACTGCTGCTTTCGGAGTCACCTAGTGCAG", "binding signal": "3200 fluorescence intensity (a.u.)"},
      {"sequence": "TTGCCAATTATGATTGGAGATTTACAAGTAGACTTCAATACGGAGTCACCTAGTGCAG", "binding signal": "18500 fluorescence intensity (a.u.)"},
      {"sequence": "ACACATAATGTAATCTATTTTGATATAACCAAAAGCTGTTCGGAGTCACCTAGTGCAG", "binding signal": "7540 fluorescence intensity (a.u.)"},
      {"sequence": "TATGGTTAATTATGTATTTATCGACAACGGGATGTTCGTACGGAGTCACCTAGTGCAG", "binding signal": "15000 fluorescence intensity (a.u.)"},
      {"sequence": "TTCAGTTTCTAGCTGGAAGAGACCTCCTATCATATATTTCCGGAGTCACCTAGTGCAG", "binding signal": "53600 fluorescence intensity (a.u.)"},
      {"sequence": "AAAACAAATTTTATTATAAATATACGTTTAACTAACTTAGCGGAGTCACCTAGTGCAG", "binding signal": "6070 fluorescence intensity (a.u.)"},
      {"sequence": "CCATTAGATTAGCACTAATTATCATACTTAGTCATTAGCTCGGAGTCACCTAGTGCAG", "binding signal": "59100 fluorescence intensity (a.u.)"},
      {"sequence": "GCGGATTGGTTGCCTGACCCTCCTCCTCCTCCTCCTCCTCCGGAGTCACCTAGTGCAG", "binding signal": "8490 fluorescence intensity (a.u.)"},
      {"sequence": "TCTAATTACTTATTAATTAATTGATTTAATTAAATTAATCCGGAGTCACCTAGTGCAG", "binding signal": "40400 fluorescence intensity (a.u.)"},
      {"sequence": "CAGTTTAATTGCTCCTCGGATGGATCTGGTATAGTTCTGCCGGAGTCACCTAGTGCAG", "binding signal": "20700 fluorescence intensity (a.u.)"},
      {"sequence": "TTGCAAATAATTTGGAAAGGTAATATGAGCTACAGCTGTGCGGAGTCACCTAGTGCAG", "binding signal": "7080 fluorescence intensity (a.u.)"},
      {"sequence": "GGAGATTGACACGTTGGTCTACGTGCCTATGCGTGTGTTCCGGAGTCACCTAGTGCAG", "binding signal": "55600 fluorescence intensity (a.u.)"},
      {"sequence": "AAAATTGATGTTCTCTTTGGTGCATTTCTTTCTTATTGTCCGGAGTCACCTAGTGCAG", "binding signal": "26800 fluorescence intensity (a.u.)"},
      {"sequence": "ACATATCTTAAGATTGATGAAGTCACCACGAACGCCTCGCCGGAGTCACCTAGTGCAG", "binding signal": "11700 fluorescence intensity (a.u.)"},
      {"sequence": "TGTGGCTAAATTTATCAATTGAATGGGCTAGAGGCACGCTCGGAGTCACCTAGTGCAG", "binding signal": "17400 fluorescence intensity (a.u.)"},
      {"sequence": "ATATTTAATTATTATTTTAATAAAACTAATTTGGTAATGTCGGAGTCACCTAGTGCAG", "binding signal": "25700 fluorescence intensity (a.u.)"},
      {"sequence": "ATAACTAATATAATCGAACCTGCCTCACTTAATATGTGGCCGGAGTCACCTAGTGCAG", "binding signal": "4830 fluorescence intensity (a.u.)"},
      {"sequence": "CCTTGCAATCATTCATCAGAGGAGGAGTTCTACAGTGATGCGGAGTCACCTAGTGCAG", "binding signal": "3760 fluorescence intensity (a.u.)"},
      {"sequence": "GGTTCAACGGTACCCTTGATTGCTATAGAGAGTGATATATCGGAGTCACCTAGTGCAG", "binding signal": "4670 fluorescence intensity (a.u.)"},
      {"sequence": "TAAGTAATTATTAATTCTTTTCCTATCATTTGATTTATTGCGGAGTCACCTAGTGCAG", "binding signal": "11700 fluorescence intensity (a.u.)"},
      {"sequence": "GTCTTAATTGAATGCATCAATTATACTTTTGCAGGAGTTTCGGAGTCACCTAGTGCAG", "binding signal": "64900 fluorescence intensity (a.u.)"},
      {"sequence": "TCTAATTAATCCATGATTAGCCTATGTGATGCTACAGTAACGGAGTCACCTAGTGCAG", "binding signal": "25100 fluorescence intensity (a.u.)"},
      {"sequence": "CTTGACAGGCACCGTGATACTTGGGTTCTTGATATAACTGCGGAGTCACCTAGTGCAG", "binding signal": "34400 fluorescence intensity (a.u.)"},
      {"sequence": "GATTAGATTGATCATTGATCGATCAGTGCCATTAATTGAGCGGAGTCACCTAGTGCAG", "binding signal": "30900 fluorescence intensity (a.u.)"},
      {"sequence": "ATTTCTTAATTTAATGCTATTCTGACTCCTTGCACCTCTACGGAGTCACCTAGTGCAG", "binding signal": "12300 fluorescence intensity (a.u.)"},
      {"sequence": "CTTTAATTAATTTAACTGCCATTATTATGTACTTTCAGAGCGGAGTCACCTAGTGCAG", "binding signal": "63200 fluorescence intensity (a.u.)"},
      {"sequence": "TTGACTATTAAATTGGCTATAGATAAATTGGAGCTAGTAGCGGAGTCACCTAGTGCAG", "binding signal": "23600 fluorescence intensity (a.u.)"},
      {"sequence": "GTTTCGTCTCGTAATTTACACGCAATCTGTGTAATTAGTTCGGAGTCACCTAGTGCAG", "binding signal": "7230 fluorescence intensity (a.u.)"},
      {"sequence": "TCTCCGTCCCCATCACCCTCGCAATTACTCCACCCGCCGGCGGAGTCACCTAGTGCAG", "binding signal": "5550 fluorescence intensity (a.u.)"},
      {"sequence": "TTCATTAATCTCCCGGTGATGGATGAACGGGGAAAAGGGCCGGAGTCACCTAGTGCAG", "binding signal": "4280 fluorescence intensity (a.u.)"}
    ]}
  ]
}
